# D1 agonist = Allosteric Agonists of the Human D1 Dopamine Receptor: qHTS. activation, % at 2 µM. D(1A) dopamine receptor (Homo sapiens), P21728. HEK293 T-REx D1 cells, calcium flux, agonist mode. 1% of 360,000 active; in the data active = activation above about 30%
#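 Tetracycline-induced HEK293 TREx D1 cells, force-coupled to calcium signalling, were dye-loaded with a no-wash calcium kit. Compound was pin-added after a 10 s baseline. Fluorescence was read kinetically at 1 cycle/s for 180 s, with calcium rises flagged as agonism.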
# DRD3 antagonist = qHTS of D3 Dopamine Receptor Antagonist: qHTS | AID 652054, 2013 | 2.5% of 360,000 active | D(3) dopamine receptor (Homo sapiens), P35462 | max response, negative = inhibition, % | D3R cells, DiscoveRx beta-arrestin luminescence, antagonist mode; active compounds read low; in the data active = max response below about -50%; inconclusive = no clear call, values can overlap the other calls
# Target sequence (P35462 whole entry, looked up): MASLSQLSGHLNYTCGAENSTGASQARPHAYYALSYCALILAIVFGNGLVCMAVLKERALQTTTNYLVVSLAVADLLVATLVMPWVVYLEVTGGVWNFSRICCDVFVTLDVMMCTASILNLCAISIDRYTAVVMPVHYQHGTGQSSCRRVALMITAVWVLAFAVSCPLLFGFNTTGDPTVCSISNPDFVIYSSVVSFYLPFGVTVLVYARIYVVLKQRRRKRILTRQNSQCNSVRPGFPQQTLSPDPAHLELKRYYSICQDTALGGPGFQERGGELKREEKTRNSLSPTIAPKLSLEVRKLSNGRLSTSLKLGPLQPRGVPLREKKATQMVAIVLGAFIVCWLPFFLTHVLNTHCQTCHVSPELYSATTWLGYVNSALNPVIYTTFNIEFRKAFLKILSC
#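 Cells plated overnight at 1500 cells/well, then exposed to library compounds with dopamine controls for 90 minutes at 37 degrees C. DiscoveRx reagent added for 30–60 minutes at room temperature; luminescence read, quantitative HTS format.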
# D1 PAM = Potentiators of Human D1 Dopamine Receptor: qHTS; 0.036% of 360,000 active; D(1A) dopamine receptor (Homo sapiens), P21728; HEK293 TREx D1 cells, calcium flux, dopamine EC20 potentiation; potentiation, % at 10 µM; in the data active = potentiation above about 30%
# Chronic BCR inh = qHTS Assay to Find Inhibitors of Chronic Active B-Cell Receptor Signaling; ABC-DLBCL IkBa-CBG/CBR reporter, luminescence ratio, 4 h; Potency, µM (series often up to 46.1 µM), usual class: inhibitors; 0.05% of 340,000 active; active = well fitted inhibition curve with a large enough effect in the signal ratio, with a control signal flat, not every such curve was filed as active; inconclusive = small, poorly fitted or top-dose-only effect, or effect the other way, or a change in a side signal; the % refers to the signal ratio
#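 TMD8 ABC-DLBCL cells carrying doxycycline-inducible green luciferase fused to IkappaBalpha plus unfused red luciferase were exposed to compounds (up to 46 uM) for 4 hrs at 37C. Activity came from the overlap-corrected green/red luminescence ratio.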
# DRD3 agonist = qHTS of D3 Dopamine Receptor Agonist: qHTS | D(3) dopamine receptor (Homo sapiens), P35462 | D3R DiscoveRx beta-arrestin cells, luminescence, 90 min | max activation, % | 0.58% of 410,000 active | AID 652048, 2013; in the data active = max activation above about 30%
#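 Agonist-mode cell screen: cells plated at 1500/well and incubated overnight at 37 °C, then exposed to library compounds for 90 min at 37 °C. Detection reagent was added for 30–60 min at room temperature, and luminescence was read.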
# D1 antagonist = Antagonist of Human D 1 Dopamine Receptor: qHTS. HEK293 TREx D1 cells, calcium flux, dopamine EC80; active compounds read low. activity change, negative = inhibition, % at 10 µM. 3.2% of 360,000 active. AID 504652, 2011; in the data active = activity change below about -30%
#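 Kinetic fluorescence of a calcium dye serves as the read-out. D1-expressing Hek293 Trex cells, induced overnight at 30 C, are exposed to compound for 180 s before an EC80 dopamine addition, then read 180 s further.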
# A number is an active result; n = inactive; u = inconclusive; x = no result given. The list is not random: actives were taken first. Their share in the collection is about 6%.
SMILES,D1 agonist,DRD3 antagonist,D1 PAM,Chronic BCR inh,DRD3 agonist,D1 antagonist
CCC1=Nc2cc(C(=O)NCc3ccccc3OC)ccc2Sc2ccc(Cl)cc21,n,x,n,u,n,n
O=C(NCCCCc1ccccc1)c1cccc(NC(=O)C2CCCC2)c1,x,n,x,x,n,x
O=C(COC(=O)CCCNC(=O)c1ccc(Cl)cc1)NCc1ccccc1Cl,77.3,n,n,n,n,n
COc1cccc(CNCCSc2nnnn2C)c1OCc1ccc(Cl)cc1Cl,n,x,n,x,n,n
O=C(NCCC1=CCCCC1)C(=O)NCC(c1ccco1)N1CCN(c2ccc(F)cc2)CC1 (centres undefined),n,-66,n,n,n,n
CCc1c(C)nc2cc(-c3ccc(OC)c(OC)c3)nn2c1NCC1CC1,n,n,n,u,37.9,n
CC1(C)S[C@@H]2[C@H](NC(=O)C(C(=O)O)c3ccsc3)C(=O)N2[C@H]1C(=O)O (some centres undefined),x,x,x,x,n,x
Cc1cc(-c2ccc(F)cc2)nc2cc(C(N)=O)nn12,n,-76,n,n,n,n
CCOc1c2ccc(C(=O)NCCc3cccs3)cc2nn1CC,n,n,n,n,n,n
CC1CCCN(CCC(=O)Nc2ccc(Br)cc2)C1 (centres undefined),n,-86,n,n,n,n
O=C(CCNS(=O)(=O)c1ccc(Cl)cc1)N1CCOCC1,n,n,n,n,n,-32.0
CN(C(=O)CCN1C(=O)/C(=C/c2ccc(F)cc2)SC1=S)C1CCS(=O)(=O)C1 (centres undefined),x,n,x,x,n,x
CC(C)(C)C(=O)N1CCN(c2nc3ccc(Cl)cc3s2)CC1,n,n,n,u,n,-43
O=C(CCNS(=O)(=O)c1ccc(Cl)cc1)N1CCCCCC1,n,n,n,n,n,n
CCc1ccc(NCc2cc3ccc(OC)cc3n(CC(=O)Nc3ccc(C)c(Cl)c3)c2=O)cc1,n,x,n,x,n,n
O=C(Nc1ccc(Cl)c(C(F)(F)F)c1)c1ccncc1,n,n,n,n,n,n
CN1CCN(C(=O)CCN2C(=O)/C(=C\c3ccccc3F)SC2=S)CC1,96,n,n,n,n,n
CCCNC(=O)NS(=O)(=O)c1cnccc1Sc1ccc(Cl)c(Cl)c1,n,-53,n,u,n,n
COC(=O)c1ccc(OCC(O)CN2C(=O)c3ccccc3C2=O)cc1 (centres undefined),n,n,n,n,n,-30.6
O=C(NCC(O)c1ccccc1)c1ccc(Cl)c(S(=O)(=O)N2CCCC2)c1 (centres undefined),n,n,n,u,n,-31.0
Cc1ccccc1NC(=O)CSc1nnc(-c2cccc(Cl)c2)o1,n,x,n,x,n,n
CCc1ccc(OCC(=O)N(Cc2ccc(C(C)C)cc2)C2CCS(=O)(=O)C2)cc1 (centres undefined),n,x,n,x,n,n
CCOC(=O)c1c(-c2ccccc2)csc1NC(=O)/C(C#N)=C/c1ccc(O)c(OC)c1,88.8,n,n,n,n,n
Cn1c(SCC(=O)NCCNC(=O)CSc2nnc(C(F)(F)F)n2C)nnc1C(F)(F)F,n,n,n,n,n,-32
O=C(Nc1ccc2c(c1)CCCN2C(=O)c1ccco1)c1cc([N+](=O)[O-])ccc1Cl,n,n,n,u,n,-42
CC(=O)OCC1(C)CN(c2ccccc2)N(C(=O)c2ccc(C(C)(C)C)cc2)C1=O (centres undefined),n,n,n,n,n,-63.8
Cc1cc(C)c2c(NC(=O)c3ccccc3)c(C(=O)Nc3ccc(F)cc3)sc2n1,n,x,n,u,n,n
O=C(O)c1cccc(Nc2cc(Cl)c3nonc3c2[N+](=O)[O-])c1,n,u,n,n,n,n
Cc1cccc(S(=O)(=O)c2cn(C)c3cc(N4CCC(C)CC4)c(F)cc3c2=O)c1,n,x,n,x,n,n
CCn1cc(C(=O)NCc2ccccc2Cl)c(=O)c2cc(S(=O)(=O)N3CCCCC3)ccc21,n,x,n,x,n,n

# Screening results (PubChem BioAssay)
